Compound activity (PubChem)
SmPrx2 inh – inhibitors of Schistosoma mansoni peroxiredoxin 2 | S. mansoni Prx2 activity coupled to TGR/GSH (TGR is thioredoxin glutathione reductase), NADPH fluorescence loss, qHTS | AID 448 | Potency, µM | 65,000 compounds, 0.07% hits
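qHTS, coupled TGR/Prx2 format; 15 min compound preincubation at RT; reaction started with H2O2 (2.5 mM aliquot); kinetic NADPH fluorescence decrease, ex 365/em 450 nm.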
LT uptake inh – inhibitors of anthrax lethal toxin internalization. Cells, anthrax lethal toxin internalization, FRET ratio (460/530). Potency, µM (series often up to 40 µM), inactives show top-dose activity change, negative = inhibition, most hits filed as inhibitors. 70,000 compounds, 0.67% hits. AID 912; note: % is set by controls: 0 for no effect and ±100 for the full control effect; nearly all actives have a fitted effect of over 50% in size
AmpC inh no det – blocks E. coli AmpC beta-lactamase in absence of detergent; Potency, µM (top dose mostly 28.7 µM), inactives show top-dose activity change, negative = inhibition; P00811; AmpC nitrocefin hydrolysis, absorbance 480 nm, no detergent; 71,000 compounds, 1.8% hits; note: % of control where 0% means no effect
Target sequence (P00811 whole entry, looked up): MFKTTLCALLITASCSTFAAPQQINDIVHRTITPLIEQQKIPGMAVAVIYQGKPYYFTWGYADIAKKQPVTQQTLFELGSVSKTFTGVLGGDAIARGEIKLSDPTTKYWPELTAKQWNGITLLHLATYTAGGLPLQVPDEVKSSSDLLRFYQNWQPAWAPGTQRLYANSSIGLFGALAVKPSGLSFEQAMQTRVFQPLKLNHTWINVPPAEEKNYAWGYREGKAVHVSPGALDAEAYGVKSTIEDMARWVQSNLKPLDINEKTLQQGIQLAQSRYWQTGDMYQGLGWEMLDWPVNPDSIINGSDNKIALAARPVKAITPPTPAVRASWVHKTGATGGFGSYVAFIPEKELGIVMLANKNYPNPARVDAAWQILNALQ
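AmpC in 20 mM phosphate buffer pH 7.0 was preincubated 15 min at room temperature with compounds. Nitrocefin (800 uM stock) was then added and hydrolysis followed at 480 nm every 20 s for 4 min.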
AmpC inh det – AmpC beta-lactamase inhibition, detergent assay; Potency, µM (doses to about 28.7 µM), inactives show at the highest dose activity change, negative = inhibition; 71,000 compounds, 0.09% hits; purified AmpC, nitrocefin hydrolysis with detergent; active = well fitted curve in the direction sought with a large enough effect; inconclusive = small, poorly fitted or top-dose-only effect; note: % is set by controls: 0 for no effect and ±100 for the full control effect
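E. coli AmpC (5.3 nM) in 20 mM phosphate pH 7.0 with 0.01% Triton X-100, preincubated 15 min RT with compound; nitrocefin (2 uL of 800 uM stock) hydrolysis followed by 480 nm absorbance every 20 s over 4 min.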
Active calls of the source: *; ? = inconclusive; . = no result given; [ ] = another dose, or the depositor's remark. Shown are actives, neighbours in structure and some others; about 2.6% of the full set was active somewhere. Unless noted, calls come from the whole dose curve. Potency is the fitted concentration of half-maximal effect.

SMILES	SmPrx2 inh	LT uptake inh	AmpC inh no det	AmpC inh det
Cc1cc(C(=O)CSc2nnc(-c3cccc(F)c3)n2N)c(C)n1Cc1ccc2c(c1)OCO2	>57	-14%	16µM*[single pt active]	9%
COc1cccc(Nc2ncc3nc(C)c(=O)n(C4CC4)c3n2)c1	>57	5%	40%	2%
CCCCN(CC)CCCNC(=O)c1cc2c(=O)n(C)c3ccccc3c2n1C	>57	4µM*	21%	14%
COc1ccccc1S(=O)Cc1ccc(C(=O)NCc2ccccc2Cl)o1 (stereo unspecified)	>57	?	4µM*[single pt active]	12%
CN1CCN(C(=O)c2cn(C)c3ccc(S(=O)(=O)N(C)C4CCCCC4)cc3c2=O)CC1	>57	-23%	27%	12%
COc1ccc(N(C)C(=O)c2ccc3snnc3c2)cc1	>57	-4%	4µM*[single pt active]	11%
COCCCNC(=O)Cn1ncc2c(=O)oc3ccccc3c21	>57	11%	-2%	-2%
COC(=O)c1ccc(C(NC(=O)OCc2ccccc2)/C(=C/[C@@H](C)C(=O)NCc2nc3ccccc3n2C)c2cccnc2)cc1 (stereo partly specified)	.	6%	124%	2%
CCC(C)N(CCNC(=O)CC1Oc2ccccc2NC1=O)C1CCCCC1 (stereo unspecified)	>57	-19%	4µM*[single pt active]	7%
COc1ccccc1S(=O)(=O)Cc1ccc(C(=O)NCCN2CCCCCC2)o1	>57	-17%	4µM*[single pt active]	10%
COc1ccc(S(=O)(=O)Cc2ccc(C(=O)N3CCOCC3)o2)cc1	>57	2%	4µM*[single pt active]	13%
Cc1ccc2[nH]c3nc(CCCn4ccnc4-c4ccccc4)nnc3c2c1	.	4%[8 µM]	.	.
CCCN1CCN(CCCNC(=O)Cn2nc(-c3ccc(Cl)cc3)ccc2=O)CC1	>57	?	3%	-2%
CNCCCCOc1ccccc1Cc1ccccc1	>57	32µM*	55%	2%
COc1cc2c(C)nc3onc(-c4ccccc4)c3c2cc1OC	>57	1µM*	104%	-4%
COc1cccc(-n2c(Cc3cc(=O)[nH]c(=O)[nH]3)nnc2SCC(=O)N2CCCCCC2)c1	>57	-8%	4µM*[single pt active]	14%
COc1cccc(C2CC(c3ccc(C)cc3)Nc3nc(N)nn32)c1 (stereo unspecified)	>57	-1%	4µM*[single pt active]	7%
CCOc1ccc(C2CC(c3cccc(OC)c3)Nc3nc(N)nn32)cc1 (stereo unspecified)	>57	-5%	80%	10%
Cc1ccc(C2CC(=O)N3CN(c4ccc(Br)cc4)CSC3=C2C#N)o1 (stereo unspecified)	>57	?	13µM*[single pt active]	-6%
COc1ccc(-n2c(Cc3cc(=O)[nH]c(=O)[nH]3)nnc2SCC(=O)Nc2ccccc2)cc1	>57	?	?	11%
O=C1NC(=O)[C@]2(Cc3ccccc3N3CCN(c4ccccc4)CC32)C(=O)N1Cc1ccccc1 (stereo partly specified)	>57	.	10µM*[single pt active]	2%
COc1ccccc1Nc1nc(-c2cccs2)cs1	.	?	7.9µM*[single pt active]	-5%
CC(C)NC(=O)N1CC[C@@]2(CCCN(C(=O)Oc3ccccc3)C2)C1	>57	4%	8%	-1%
CCN(CC)CCNC(=O)c1cc2c(=O)n(C)c3ccccc3c2n1C	>57	?	?	9%
CC(=O)OCC1=C(C(=O)O)N2C(=O)[C@@H](N)[C@@H]2SC1	>57	7%[3.58 µM]	5µM*	?
SMILES	SmPrx2 inh	LT uptake inh	AmpC inh no det	AmpC inh det
C[C@@H]1CN(CCCn2c3ccccc3c3ccccc32)C[C@H](C)N1	>57	32µM*	84%	-3%
O=C(O)c1ccc2cc(-c3ccc(O)c(C45CC6CC(CC(C6)C4)C5)c3)ccc2c1	.	10µM*	.	.
CC(C)CC(C(=O)Nc1oc(-c2ccco2)c(-c2ccco2)c1C#N)N1C(=O)c2ccccc2C1=O (stereo unspecified)	>57	?	5µM*	18%
CC(=O)Nc1cccc(NC(=O)CSc2nnnn2Cc2ccccc2)c1	>57	-12%	-6%	-1%
Cn1c(Cn2c(=O)sc3ccccc32)nnc1SCC(=O)N1CCOCC1	>57	-2%	4µM*[single pt active]	13%
CC1CCN(C(=O)CSc2nnc(Cc3cc(=O)[nH]c(=O)[nH]3)n2-c2ccc(Cl)cc2)CC1	>57	-2%	4µM*[single pt active]	8%
CCOC(=O)C1CCCN(C(=O)c2ccc(CS(=O)(=O)c3ccc(C)cc3)o2)C1 (stereo unspecified)	>57	-8%	2.5µM*[single pt active]	11%
COCCCNC(=O)c1ccc(CS(=O)(=O)c2ccc(OC)cc2)o1	>57	-11%	4µM*[single pt active]	12%
c1cncc(CSc2nnc(-c3cccnc3)n2Cc2ccco2)c1	>57	-1%	-8%	-3%
CC(C)N(CCCNC(=O)CC1Oc2ccccc2NC1=O)Cc1ccccc1 (stereo unspecified)	>57	-14%	4µM*[single pt active]	12%
Nc1c(S(=O)(=O)c2cccs2)c2nc3ccccc3nc2n1/N=C/c1cccc(O)c1	>57	5µM*	-5%	-2%
Cc1ccc(NC(=O)CC2Oc3ccccc3NC2=O)c(C)c1 (stereo unspecified)	>57	0%	4µM*[single pt active]	13%
CC(C)(C)c1cc(O)c(C(C)(C)C)cc1O	>57	?	-6%	-1%
C[C@@H]1CCC[C@H](C)N1	>57	2%[3.58 µM]	-1%[12.8 µM]	-1%[12.8 µM]
COCCn1c(=O)c(-c2ccc(Cl)cc2)nc2cnc(N(C)C)nc21	>57	?	12%	0%
Cn1nc(-c2ccc(Cl)cc2)c2cc(C(=O)N3CCN(c4ccccc4)CC3)sc21	>57	?	4µM*[single pt active]	13%
Nc1nc2c(s1)CC(c1ccccc1)CC2 (stereo unspecified)	>57	4%	7.9µM*	8%
O=C(Nc1ccc2nc(C3CC3)n(Cc3ccc(F)cc3)c(=O)c2c1)c1ccco1	>57	-18%	38%	3%
CCOC(=O)CCCN	>57	-8%[8 µM]	4%[5.75 µM]	-2%[5.75 µM]
CCCn1c(Nc2nc3ccccc3n2C)nc2ccccc21	>57	6.3µM*	-13%	-4%
CC(=O)N1C[C@@H]2C[C@H](C1)c1cccc(=O)n1C2	>57	?	3%	2%
O=C(O)CCN1C(=S)CSC1=S	>57	1%[8 µM]	4%[5.75 µM]	-4%[5.75 µM]
C[C@@]1(O)CCOC(=O)C1	>57	6%[3.58 µM]	-15%[12.8 µM]	-1%[12.8 µM]
CCCc1cc(C(=O)Nc2sc(C)c(C)c2C(=O)OCC)no1	>57	?	4µM*[single pt active]	21%
CCOc1ccccc1CNC(=O)c1cc2occc2n1C	>57	-28%	10µM*[single pt active]	?
CCN(CC)CCCNC(=O)CC1Oc2ccc(C)cc2NC1=O (stereo unspecified)	>57	5%	4µM*[single pt active]	13%
COc1ccc(Cn2c(C)nc3c(c2=O)c2nc4ccccc4nc2n3Cc2ccco2)cc1	>57	?	49%	13%
O=NN(Cc1ccc(Cl)cc1)[C@@H](C(=O)O)c1ccccc1	>57	-9%[8 µM]	-4%[5.75 µM]	-4%[5.75 µM]
